Results filed as inconclusive are left out. Where a call stands in place of a potency, no number is given. The source made the active and inactive calls. Calls follow the shape of the dose curve; as a rule, active = well fitted cell-killing curve with a large enough effect; inconclusive = small, poorly fitted or top-dose-only effect, or effect the other way; inactive = no such curve, though single readings can be large or run the other way.
Test: qHTS of pediatric cancer cell lines to identify multiple opportunities for drug repurposing: Confirmatory screen for OHS-50 cells (AID 1347128);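 also: compound exposure lasted 48 h at 37 degrees C; nearly all actives have a fitted effect of over 55% in size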
Settings: OHS-50 osteosarcoma cells viability; series mostly up to 45.9 µM
Description: Drug repurposing or repositioning has been offered as a strategy for drug development in oncology programs. This approach has special potential for childhood cancers and other rare or orphan diseases, where the expected return on new drug development has been a disincentive to pharmaceuticals.
In this project we exploit the poly-pharmacology of drugs to discover new indications via phenotypic screening of a panel of 19 well-characterized cell lines derived from solid tumors seen in children and adolescents. The goal is to identify approved drugs with previously unrecognized anticancer properties that has the potential to reveal new mechanisms and biological processes involved in carcinogenesis or drug resistance. We employed a titration-based paradigm (quantitative high-throughput screening or qHTS), where all compounds were tested at multiple concentrations for their effect on cell viability. Concentration-response curves (CRCs) were derived directly from the primary screen, and both potency and efficacy values were used to identify compounds with robust bioactivity profiles. We screened the NIH Chemical Genomics Center (NCGC) Pharmaceutical Collection (NPC) and Mechanism Interrogation Plate (MIPE) small molecule collections of approved and investigational compounds against these cell lines; and measured metabolically active cells after 48 hours of compound treatment as a proxy for cell viability.
Assay Submitter: Nathalia J. Martinez, National Center for Advancing Translational Sciences, National Institutes of Health, Rockville, MD, USA; email: natalia.martinez@nih.gov
[1] Shen, M et al. Quantitative high-throughput phenotypic screening of pediatric cancer cell lines identifies multiple opportunities for drug repurposing. Oncotarget 2017 Dec 19;9(4):4758-4772. PMID 29435139.
The cells were obtained from University of North Carolina (UNC), Pediatric Preclinical Testing Program (PPT), and Coriell Institute (CI).
qHTS cell viability assay:
Cells were assayed in growth media at a density of 500-1,000 cells/well. Five microliters of cells were dispensed into 1,536-well, white, solid-bottom, TC-treated plates (Greiner Bio One) using a multidrop dispenser and incubated at 37 degrees C, 5% CO2, under a humidified atmosphere for 5 hours. Twenty-three nanoliters of compounds and controls (neutral control DMSO or positive control bortezomib at final concentration of 2.3 µM) were subsequently transferred by Kalypsys pintool. For primary screens, the MIPE collection was tested at 11-point dilutions (final concentrations range from 0.78 nM to 46 µM) and the NPC collection at 8-point dilutions (final concentrations range from 0.59 nM to 46 µM). Compounds tested in follow-up screens were assayed at 11-point dilutions. Cells were incubated for 48 hours, followed by addition of 3 µL of CellTiter-Glo (Promega). After a 15 min incubation at room temperature, samples were analyzed for luminescence intensity using a ViewLux High-throughput CCD imager equipped with clear filters.
Potency is read from the fitted curve at half-maximal effect.

Row | Structure (SMILES) | Potency
1 | Oc1ccc(-c2nc(-c3ccc(F)cc3)c(-c3ccncc3)[nH]2)cc1 | 3690 nM (active)
2 | CC(=O)O[C@H]1C(=O)[C@@]2(C)C([C@H](OC(=O)c3ccccc3)[C@]3(O)C[C@H](OC(=O)[C@H](O)[C@@H](NC(=O)c4ccccc4)c4ccccc4)C(C)=C1C3(C)C)[C@]1(OC(C)=O)CO[C@@H]1C[C@@H]2O (stereo partly specified) | 20.8 nM (active)
3 | Nc1ccn([C@@H]2O[C@H](CO)[C@@H](O)C2O)c(=O)n1 (stereo partly specified) | inactive
4 | c1cnc2cc3c(cc2n1)C1CNCC3C1 | inactive
5 | CN(C)c1ccc2nc3ccc(=[N+](C)C)cc-3sc2c1 | 8270 nM (active)
6 | CN(C)c1ccc(O)c2c1C[C@H]1C[C@H]3[C@H](N(C)C)C(=O)C(C(N)=O)=C(O)[C@@]3(O)C(=O)C1=C2O | inactive
7 | CS(=O)(=O)OCCCCOS(C)(=O)=O | inactive
8 | Clc1ccc(C(Cn2ccnc2)OCc2ccsc2Cl)c(Cl)c1 (stereo unspecified) | 11700 nM (active)
9 | C[C@]12CCC(=O)C=C1CC[C@@H]1[C@H]2[C@@H](O)C[C@@]2(C)[C@H]1CC[C@]2(O)C(=O)CO | inactive
10 | CCN(CC)CCOc1ccc(Nc2ncc3cc(-c4c(Cl)cccc4Cl)c(=O)n(C)c3n2)cc1 | 1310 nM (active)
11 | O=C1c2c(O)cc(O)cc2OC(c2ccc(O)c(O)c2)C1O (stereo unspecified) | inactive
12 | CCN(CCO)CCCC(C)Nc1ccnc2cc(Cl)ccc12 (stereo unspecified) | inactive
13 | CC(S)C(=O)NCC(=O)O (stereo unspecified) | inactive
14 | Nc1ncn([C@H]2C[C@H](O)[C@@H](CO)O2)c(=O)n1 | inactive
15 | C=C(c1ccc(C(=O)O)cc1)c1cc2c(cc1C)C(C)(C)CCC2(C)C | inactive
16 | O=C(CCc1ccc(O)cc1)c1c(O)cc(O)cc1O | inactive
17 | Nc1nc(OCc2ccccc2)c2[nH]cnc2n1 | inactive
18 | CCOc1cc(CC(=O)N[C@@H](CC(C)C)c2ccccc2N2CCCCC2)ccc1C(=O)O | inactive
19 | Cc1nc(Nc2ncc(C(=O)Nc3c(C)cccc3Cl)s2)cc(N2CCN(CCO)CC2)n1 | inactive
20 | CC(C)C[C@H](NC(=O)[C@H](Cc1ccccc1)NC(=O)c1cnccn1)B(O)O | 73.7 nM (active)
21 | CCCCc1ccc2nc(NC(=O)OC)[nH]c2c1 | 329 nM (active)
